PubChem BioAssay (Tox21)
Inconclusive results are not listed. Activity calls are given as the source filed them. Unless noted, the call rests on the fitted dose curve; in most records, active means well fitted curve in the direction sought with a large enough effect in the repeat runs; inconclusive means weak or mixed curves; inactive means no such curve, though single readings can be large; an effect the other way counts as inactive or inconclusive.

Key:
[1] = system: thyroid hormone receptor (rat, GH3 cells); assay: qHTS assay to identify small molecule agonists of the thyroid receptor (TR) signaling pathway (AID 743066; calls by dose curve)
[2] = molecular target: Estrogen receptor (Homo sapiens) (UniProt P03372); assay: qHTS assay to identify small molecule antagonists of the estrogen receptor alpha (ER-alpha) signaling pathway (AID 743069; active means well fitted curve in the direction sought with a large enough effect in the signal ratio in the repeat runs, not every such curve was filed as active; the % refers to the signal ratio)
Outline: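 HEK293 cells stably carrying an ER-alpha-UAS-bla beta-lactamase reporter were pre-cultured overnight in 2% charcoal-stripped FBS medium. Test compounds in DMSO were added together with 17beta-estradiol for 18 hr at 37C. Read-out was fluorescence after 2 hr with LiveBLAzer B/G FRET substrate at room temperature.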

[3] = qHTS assay to identify small molecule antagonists of the estrogen receptor alpha (ER-alpha) signaling pathway - cell viability counter screen (AID 743074; calls by dose curve; further: nearly all actives have a fitted effect of over 45% in size; further: potency means the concentration at half of the fitted maximal effect)
[4] = molecular target: Estrogen receptor (Homo sapiens) (UniProt P03372); assay: qHTS assay to identify small molecule agonists of the estrogen receptor alpha (ER-alpha) signaling pathway (AID 743075; calls by dose curve)
[5] = molecular target: Estrogen receptor (Homo sapiens) (UniProt P03372); assay: qHTS assay to identify small molecule agonists of the estrogen receptor alpha (ER-alpha) signaling pathway using the BG1 cell line (AID 743079); settings: BG1Luc4E2 cells, ERE-luciferase agonist, 22 h; activation: at 70.3 µM (top of the series); further: nearly all actives have a fitted effect of over 20% in size; further: potency means the concentration at half of the fitted maximal effect
[6] = qHTS assay to identify small molecule antagonists of the estrogen receptor alpha (ER-alpha) signaling pathway using the BG1 cell line (AID 743080; calls by dose curve; further: nearly all actives have a fitted effect of over 25% in size); settings: BG1Luc4E2 ERE-luciferase antagonist mode, luminescence; activity change, negative = inhibition: at 70.3 µM (top of the series)
Outline: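 Antagonist mode: compounds in DMSO were pinned onto BG1-Luc-4E2 cells alongside 17beta-estradiol agonist, incubated 21.5 h, and ERE-driven luciferase measured with ONE-Glo. Cytotoxicity was multiplexed using CellTiter-Fluor fluorescence.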

[7] = qHTS assay to identify small molecule antagonists of the estrogen receptor alpha (ER-alpha) signaling pathway using the BG1 cell line - cell viability counter screen (AID 743081);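 further: compound given together with 17beta-estradiol as the ER stimulus; nearly all actives have a fitted effect of over 45% in size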
[8] = molecular target: Aromatase (Homo sapiens) (UniProt P11511); assay: qHTS assay to identify aromatase inhibitors (AID 743083); further: nearly all actives have a fitted effect of over 55% in size; further: potency means the concentration at half of the fitted maximal effect
[9] = qHTS assay to identify aromatase inhibitors - cell viability counter screen (AID 743084);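 further: cells stimulated with testosterone during compound exposure; nearly all actives have a fitted effect of over 55% in size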
[10] = molecular target: Aryl hydrocarbon receptor (Homo sapiens) (UniProt P35869); assay: qHTS assay to identify small molecule that activate the aryl hydrocarbon receptor (AhR) signaling pathway (AID 743085); further: nearly all actives have a fitted effect of over 15% in size; further: potency means the concentration at half of the fitted maximal effect;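 on activation: HG2L7.5c1 human HepG2 liver cells with stably integrated DRE-driven firefly reporter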
Outline: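 A multiplexed format paired cell viability (CellTiter-Fluor fluorescence) with AhR-dependent luciferase output (ONE-Glo luminescence) in the same wells of HepG2 DRE-luc cells after 24 h compound exposure at 37C.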

[11] = qHTS assay to identify small molecule that activate the aryl hydrocarbon receptor (AhR) signaling pathway - cell viability counter screen (AID 743086);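 further: HepG2 liver cells carrying the AhR DRE luciferase reporter; nearly all actives have a fitted effect of over 45% in size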
Outline: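 HepG2-AhR-luc (HG2L7.5c1) cells, 4000/well, were preincubated 5 h at 37C, exposed to compound in qHTS format for 24 hr at 37C, then given CellTiter-Fluor for 30 min; viability was read as fluorescence in the reporter wells.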

[12] = molecular target: Peroxisome proliferator-activated receptor gamma (Homo sapiens) (UniProt P37231); assay: qHTS assay to identify small molecule agonists of the peroxisome proliferator-activated receptor gamma (PPARg) signaling pathway (AID 743094; active means well fitted activation curve with a large enough effect in the signal ratio in the repeat runs, not every such curve was filed as active; the % refers to the signal ratio)
Outline: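 Following 5 h plating at 37C, PPARg-bla HEK293H cells receive compound or DMSO for 17 h; fluorescence intensity is recorded after LiveBLAzer B/G loading for 1 h at room temperature.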

[13] = molecular target: Peroxisome proliferator-activated receptor gamma (Homo sapiens) (UniProt P37231); assay: qHTS assay to identify small molecule antagonists of the peroxisome proliferator-activated receptor gamma (PPARg) signaling pathway (AID 743191; calls by dose curve; further: nearly all actives have a fitted effect of over 30% in size)
Outline: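 GeneBLAzer PPARg UAS-bla HEK293H cells carrying a UAS-driven beta-lactamase reporter were plated at 3000 cells/well, preincubated 5 h at 37C, then given compound for 17 h at 37C; LiveBLAzer B/G FRET substrate was read after 1 h at room temperature.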

[14] = qHTS assay to identify small molecule antagonists of the peroxisome proliferator-activated receptor gamma (PPARg) signaling pathway - cell viability counter screen (AID 743194); further: nearly all actives have a fitted effect of over 55% in size
Outline: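 PPARg-UAS-bla HEK293H cells were plated, rested 5 h at 37 C, then treated with compounds plus rosiglitazone (50 nM final) for 17 h at 37 C; viability was then read by CellTiter-Glo luminescence after 30 min at room temperature.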

[15] = qHTS assay for small molecule agonists of the antioxidant response element (ARE) signaling pathway - cell viability counter screen (AID 743203; calls by dose curve; further: nearly all actives have a fitted effect of over 55% in size; further: potency means the concentration at half of the fitted maximal effect)
Outline: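 Compounds in DMSO were pinned onto ARE-bla HepG2 cells plated 5 hrs earlier at 2,000 cells/well. Sixteen hours later at 37C/5% CO2, CellTiter-Glo was added and luminescence measured after 30 min at room temperature.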

[16] = qHTS assay for small molecule activators of the heat shock response signaling pathway - cell viability counter screen (AID 743209); further: nearly all actives have a fitted effect of over 50% in size
Outline: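 Counter screen for cytotoxicity in HeLa HSE-bla reporter cells. Treatment was 5 h at 37 C; viability was detected by luminescent ATP assay (CellTiter-Glo) in the same wells as the beta-lactamase read.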

[17] = qHTS assay for small molecule activators of the heat shock response signaling pathway (AID 743210; active means well fitted activation curve with a large enough effect in the signal ratio in the repeat runs, with a control signal flat, not every such curve was filed as active; the % refers to the signal ratio)
Outline: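 HSE-bla HeLa cells (beta-lactamase reporter under heat shock response elements) were exposed to compounds for 5 h at 37 C, then loaded with LiveBLAzer B/G FRET substrate for 2.5 h at room temperature before fluorescence reading.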

[18] = qHTS assay to identify small molecule agonists of the peroxisome proliferator-activated receptor delta (PPARd) signaling pathway - cell viability counter screen (AID 743211); further: nearly all actives have a fitted effect of over 55% in size
Outline: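 Tox21 library compounds, delivered in DMSO, were incubated 17 h with PPARd-bla HEK293H cells; cytotoxicity was taken from CellTiter-Glo luminescence read 30 min after reagent addition.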

[19] = molecular target: Peroxisome proliferator-activated receptor delta (Homo sapiens) (UniProt Q03181); assay: qHTS assay to identify small molecule agonists of the peroxisome proliferator-activated receptor delta (PPARd) signaling pathway (AID 743212; calls by dose curve)
Outline: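 GeneBLAzer PPARd UAS-bla HEK293H cells (beta-lactamase reporter under UAS control), plated and rested 5 h at 37 C, then exposed to compounds in DMSO at 37 C; LiveBLAzer B/G FRET substrate added, 2 h room temperature, fluorescence read.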

[20] = qHTS assay for small molecule agonists of the antioxidant response element (ARE) signaling pathway (AID 743202; active means well fitted activation curve with a large enough effect in the signal ratio in the repeat runs, not every such curve was filed as active; the % refers to the signal ratio)
Outline: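 Read-out: LiveBLAzer B/G FRET substrate fluorescence after 2 h at room temperature, following 16 h compound treatment at 37 C of HepG2 cells carrying an ARE-driven beta-lactamase reporter.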

Measured: Potency

Sequence of Aryl hydrocarbon receptor (Homo sapiens) (P35869 whole entry, looked up): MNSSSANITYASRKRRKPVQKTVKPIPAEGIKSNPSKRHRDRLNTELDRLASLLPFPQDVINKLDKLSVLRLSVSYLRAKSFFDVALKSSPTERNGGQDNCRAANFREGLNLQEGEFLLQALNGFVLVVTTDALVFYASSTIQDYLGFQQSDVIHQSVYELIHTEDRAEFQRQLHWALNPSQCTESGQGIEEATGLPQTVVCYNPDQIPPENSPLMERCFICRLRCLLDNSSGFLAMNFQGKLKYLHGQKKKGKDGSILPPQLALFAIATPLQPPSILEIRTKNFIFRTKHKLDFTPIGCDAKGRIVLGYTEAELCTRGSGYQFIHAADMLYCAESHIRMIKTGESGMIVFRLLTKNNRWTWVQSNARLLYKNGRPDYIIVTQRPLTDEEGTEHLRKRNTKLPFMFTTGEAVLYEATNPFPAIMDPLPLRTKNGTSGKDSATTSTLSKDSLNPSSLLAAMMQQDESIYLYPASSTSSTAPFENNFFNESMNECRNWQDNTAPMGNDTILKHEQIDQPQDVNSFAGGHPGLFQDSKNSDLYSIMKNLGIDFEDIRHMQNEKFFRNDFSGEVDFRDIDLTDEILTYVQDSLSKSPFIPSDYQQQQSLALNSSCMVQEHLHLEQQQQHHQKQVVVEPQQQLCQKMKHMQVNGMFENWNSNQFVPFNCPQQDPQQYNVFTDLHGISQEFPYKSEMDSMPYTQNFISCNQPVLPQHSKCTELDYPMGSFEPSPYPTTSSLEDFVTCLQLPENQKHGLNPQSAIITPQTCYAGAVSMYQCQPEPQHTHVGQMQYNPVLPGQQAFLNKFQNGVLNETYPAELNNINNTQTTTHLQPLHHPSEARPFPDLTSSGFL
Sequence of Estrogen receptor (Homo sapiens) (P03372 whole entry, looked up): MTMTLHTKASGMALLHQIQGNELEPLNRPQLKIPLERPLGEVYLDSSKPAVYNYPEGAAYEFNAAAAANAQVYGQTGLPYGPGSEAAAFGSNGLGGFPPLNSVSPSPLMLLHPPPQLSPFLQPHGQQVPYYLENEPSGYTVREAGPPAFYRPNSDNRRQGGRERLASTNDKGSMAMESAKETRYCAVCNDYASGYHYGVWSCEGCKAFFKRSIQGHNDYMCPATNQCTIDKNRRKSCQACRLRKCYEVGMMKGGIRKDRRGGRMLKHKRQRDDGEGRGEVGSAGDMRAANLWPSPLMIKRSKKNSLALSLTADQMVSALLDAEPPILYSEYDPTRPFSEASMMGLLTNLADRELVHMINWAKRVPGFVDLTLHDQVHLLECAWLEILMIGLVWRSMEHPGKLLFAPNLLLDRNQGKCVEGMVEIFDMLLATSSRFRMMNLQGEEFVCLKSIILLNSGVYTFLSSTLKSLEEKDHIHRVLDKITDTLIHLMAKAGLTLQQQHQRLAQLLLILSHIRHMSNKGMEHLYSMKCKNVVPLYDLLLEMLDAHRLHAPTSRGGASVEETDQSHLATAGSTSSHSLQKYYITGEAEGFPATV
Sequence of Peroxisome proliferator-activated receptor gamma (Homo sapiens) (P37231 whole entry, looked up): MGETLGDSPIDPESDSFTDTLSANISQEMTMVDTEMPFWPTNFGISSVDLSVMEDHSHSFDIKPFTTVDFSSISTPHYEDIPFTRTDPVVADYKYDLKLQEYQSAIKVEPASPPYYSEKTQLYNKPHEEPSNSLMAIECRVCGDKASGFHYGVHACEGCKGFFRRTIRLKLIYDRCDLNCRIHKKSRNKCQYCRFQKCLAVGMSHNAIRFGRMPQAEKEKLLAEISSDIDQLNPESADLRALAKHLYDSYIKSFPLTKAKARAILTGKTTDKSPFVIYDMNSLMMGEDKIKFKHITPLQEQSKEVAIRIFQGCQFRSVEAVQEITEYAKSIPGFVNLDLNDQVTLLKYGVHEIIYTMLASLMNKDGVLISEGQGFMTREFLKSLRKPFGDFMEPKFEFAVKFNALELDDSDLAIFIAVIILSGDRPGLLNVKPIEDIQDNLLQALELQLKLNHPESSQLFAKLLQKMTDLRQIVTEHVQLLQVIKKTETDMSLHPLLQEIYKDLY
Sequence of Peroxisome proliferator-activated receptor delta (Homo sapiens) (Q03181 whole entry, looked up): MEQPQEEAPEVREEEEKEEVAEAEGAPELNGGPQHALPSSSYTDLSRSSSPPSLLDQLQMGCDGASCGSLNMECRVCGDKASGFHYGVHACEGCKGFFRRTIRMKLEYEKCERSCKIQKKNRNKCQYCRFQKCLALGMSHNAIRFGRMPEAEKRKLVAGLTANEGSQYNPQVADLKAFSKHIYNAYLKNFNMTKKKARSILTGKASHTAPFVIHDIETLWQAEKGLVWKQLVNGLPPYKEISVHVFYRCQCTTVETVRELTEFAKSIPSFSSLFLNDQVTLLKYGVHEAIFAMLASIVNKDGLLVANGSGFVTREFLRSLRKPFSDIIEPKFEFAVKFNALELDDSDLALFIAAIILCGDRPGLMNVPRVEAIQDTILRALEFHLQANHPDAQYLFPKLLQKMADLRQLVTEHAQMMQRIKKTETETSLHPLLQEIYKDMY
Sequence of Aromatase (Homo sapiens) (P11511 whole entry, looked up): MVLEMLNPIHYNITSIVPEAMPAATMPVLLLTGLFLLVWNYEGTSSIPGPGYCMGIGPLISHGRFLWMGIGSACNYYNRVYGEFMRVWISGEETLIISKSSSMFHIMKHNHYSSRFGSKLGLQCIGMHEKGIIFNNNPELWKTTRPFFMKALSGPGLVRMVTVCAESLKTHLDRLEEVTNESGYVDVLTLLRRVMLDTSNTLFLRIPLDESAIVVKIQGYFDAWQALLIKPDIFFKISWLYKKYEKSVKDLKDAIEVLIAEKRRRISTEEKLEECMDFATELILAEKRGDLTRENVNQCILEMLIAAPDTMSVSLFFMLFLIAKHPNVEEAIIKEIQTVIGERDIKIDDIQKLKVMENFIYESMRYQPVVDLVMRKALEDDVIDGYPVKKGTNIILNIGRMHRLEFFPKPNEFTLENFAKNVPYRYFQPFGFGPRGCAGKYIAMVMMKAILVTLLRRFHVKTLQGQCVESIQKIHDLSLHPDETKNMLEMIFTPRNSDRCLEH

O=Cc1ccc(F)cc1
inactive: [1] | [2] | [3] | [4] | [5] | [6] | [7] | [8] | [9] | [10] | [11] | [12] | [13] | [14] | [15] | [16] | [17] | [18] | [19]

S=P(N1CC1)(N1CC1)N1CC1
inactive: [1] | [2] | [3] | [4] | [5] | [6] | [7] | [8] | [9] | [10] | [11] | [12] | [18] | [19]

C[Si](C)(C)Cl
inactive: [1] | [2] | [3] | [4] | [5] | [6] | [7] | [8] | [9] | [10] | [11] | [14] | [15] | [16] | [17] | [18] | [19]

CCCCCCCCCCCCCCNCCO
active: [5] 0.188 µM | [10] 10.6 µM | [15] 26.6 µM
inactive: [1] | [2] | [3] | [4] | [7] | [8] | [9] | [11] | [16] | [17] | [18] | [19]

CCCCCCCC/C=C/CCCOC(C)=O
inactive: [1] | [2] | [3] | [4] | [5] | [6] | [7] | [8] | [9] | [10] | [11] | [12] | [13] | [14] | [15] | [18] | [19]

CCc1cccc(C)c1
inactive: [1] | [2] | [3] | [4] | [5] | [6] | [7] | [8] | [9] | [10] | [11] | [14] | [20] | [15] | [17] | [18] | [19]

O=S(=O)(O)CCCN1CCOCC1
inactive: [1] | [2] | [3] | [4] | [5] | [6] | [7] | [8] | [9] | [10] | [11] | [12] | [14] | [15] | [18] | [19]

CCCSS/C(CCO)=C(\C)N(C=O)Cc1cnc(C)nc1N
active: [8] 26.6 µM
inactive: [1] | [2] | [3] | [4] | [5] | [6] | [7] | [9] | [10] | [11] | [14] | [20] | [15] | [16] | [18]

C(=C/c1ccccc1)/c1ccccc1
inactive: [1] | [2] | [3] | [4] | [5] | [6] | [7] | [8] | [9] | [10] | [11] | [12] | [13] | [14] | [15] | [16] | [17] | [18] | [19]

CC1CCCNC1 (configuration not stated)
inactive: [1] | [2] | [3] | [4] | [5] | [6] | [7] | [8] | [9] | [10] | [11] | [12] | [13] | [14] | [20] | [15]

CN(C)CCOC(c1ccccc1)c1ccccc1 (tested in a mixture with another compound)
inactive: [1] | [2] | [4] | [5] | [6] | [11] | [14] | [20] | [15] | [16]
active: [3] 49.3 µM

CC(COC(=O)c1ccccc1)OC(=O)c1ccccc1 (configuration not stated)
inactive: [1] | [2] | [3] | [4] | [6] | [7] | [8] | [9] | [10] | [11] | [12] | [14] | [15] | [16] | [17] | [18]

O=C1OC(=O)c2cccc3cccc1c23
inactive: [1] | [2] | [3] | [4] | [5] | [6] | [7] | [8] | [11] | [12] | [13] | [14] | [15] | [16] | [17] | [18] | [19]

CCC(=O)OCCc1ccccc1
inactive: [1] | [2] | [3] | [4] | [5] | [6] | [7] | [9] | [10] | [11] | [12] | [13] | [14] | [15]

CCCN(CCc1cccs1)[C@H]1CCc2c(O)cccc2C1
inactive: [1] | [2] | [3] | [4] | [5] | [6] | [7] | [9] | [11] | [12] | [14] | [20] | [15] | [17] | [19]
active: [8] 26.6 µM

COC(=O)CC(C)CCC=C(C)C (configuration not stated)
inactive: [1] | [2] | [3] | [4] | [5] | [6] | [7] | [8] | [9] | [10] | [11] | [12] | [13] | [14] | [15] | [18] | [19]
